Source: PubChem BioAssay
This is a sample that favours compounds with a hit; in the whole collection about 2.2% have one here.
Giardia FBPA inh-1: blocks Giardia fructose-bisphosphate aldolase activity | A8B2U2 | purified Giardia FBPA | Potency, µM (highest dose often 59.6 µM), most hits filed as inhibitors | 0.71% of 290,000 active | AID 2451; also: nearly all actives have a fitted effect of over 55% in size
Target sequence (A8B2U2 whole entry, looked up): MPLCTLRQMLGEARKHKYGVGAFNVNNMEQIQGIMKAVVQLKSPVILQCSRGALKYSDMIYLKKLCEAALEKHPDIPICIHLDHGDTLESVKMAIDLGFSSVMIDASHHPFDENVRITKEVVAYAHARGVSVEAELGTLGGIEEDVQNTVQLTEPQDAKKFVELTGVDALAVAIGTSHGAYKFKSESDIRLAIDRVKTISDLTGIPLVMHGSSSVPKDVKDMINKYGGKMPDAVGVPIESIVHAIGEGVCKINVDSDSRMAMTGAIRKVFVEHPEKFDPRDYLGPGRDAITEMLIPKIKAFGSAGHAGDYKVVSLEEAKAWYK
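Giardia FBPA (40 nM reagent) was preincubated 10 min at RT with compound (up to 57.5 uM final), then substrate plus GAPDH/TPI/NAD/arsenate coupling system with diaphorase/resazurin was added; resorufin fluorescence (525/598 nm) was read after 20 min.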
FMDV inh: foot and mouth disease virus antiviral activity. FMDV antiviral cell-based qHTS. 1.2% of 410,000 active. Potency, µM (titrated, usually from 57.9 µM), most hits filed as inhibitors; calls by dose curve; tested in HEK293T cells; also: read-out not given here; nearly all actives have a fitted effect of over 45% in size
VACV mCherry inh: vaccinia inhibition (mCherry reporter). Potency, µM (top dose mostly 36.5 µM), actives largely listed as inhibitors. 0.63% of 310,000 active. AID 720579. Vaccinia virus mCherry reporter infection, fluorescence; calls by dose curve; tested in A549 cells; also: nearly all actives have a fitted effect of over 35% in size
Vaccinia Venus: inhibitors of vaccinia virus (Venus reporter). Vaccinia virus Venus reporter expression, fluorescence. Potency, µM (titrated, usually from 36.5 µM), usual class: inhibitors. 0.46% of 330,000 active. AID 720580; calls by dose curve; tested in A549 cells; also: nearly all actives have a fitted effect of over 30% in size
Giardia growth: Giardia lamblia growth inhibition | shares compounds with Giardia FBPA inh-1 | Giardia lamblia trophozoite growth inhibition | 5% of 1,500 active | AID 2785 | Potency, µM (doses to about 57.5 µM), usual class: inhibitors;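 also: trophozoites exposed to compound for 48 h at 37 °C; nearly all actives have a fitted effect of over 70% in size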
Mammal cell tox: counter-screen for Giardia aldolase inhibitors: mammalian cell toxicity | mammalian cell viability counter-screen, qHTS | shares compounds with Giardia FBPA inh-1 | AID 2786 | Potency, µM (series often up to 57.5 µM), actives largely listed as inhibitors | 4% of 1,500 active;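 also: Chinese hamster ovary cells used as mammalian cytotoxicity surrogate; viability measured as cellular ATP by luminescence; compound exposure lasted 48 h before reading; nearly all actives have a fitted effect of over 60% in size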
Giardia FBPA inh-2: confirmation of Giardia fructose-bisphosphate aldolase inhibitors; shares compounds with Giardia FBPA inh-1; purified Giardia aldolase enzyme activity, qHTS; 5% of 1,500 active; Potency, µM (titrated, usually from 57.5 µM), hits mostly inhibitors; also: nearly all actives have a fitted effect of over 45% in size
Rabbit aldolase: selectivity test for Giardia aldolase inhibitors: rabbit aldolase. shares compounds with Giardia FBPA inh-1. Rabbit muscle FBPA enzyme inhibition, selectivity counter-screen. Potency, µM (highest dose often 57.5 µM), most hits filed as inhibitors. 4% of 1,500 active. AID 2794; also: nearly all actives have a fitted effect of over 60% in size
Target sequence (P00883 whole entry, looked up): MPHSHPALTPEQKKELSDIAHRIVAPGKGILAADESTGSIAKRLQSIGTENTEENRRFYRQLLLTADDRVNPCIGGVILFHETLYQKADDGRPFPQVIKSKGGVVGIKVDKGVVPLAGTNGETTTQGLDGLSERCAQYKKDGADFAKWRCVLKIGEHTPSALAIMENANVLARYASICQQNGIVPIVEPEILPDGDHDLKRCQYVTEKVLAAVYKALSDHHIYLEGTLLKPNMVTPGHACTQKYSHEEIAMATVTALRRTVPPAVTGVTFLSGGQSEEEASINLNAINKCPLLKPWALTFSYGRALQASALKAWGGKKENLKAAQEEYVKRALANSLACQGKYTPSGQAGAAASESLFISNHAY
GAPDH counter: GAPDH inhibition flagged for Giardia aldolase hits. 6% of 1,500 active. GAPDH coupling enzyme counterscreen, biochemical, qHTS. Potency, µM (highest dose often 57.5 µM), actives largely listed as inhibitors. shares compounds with Giardia FBPA inh-1; also: nearly all actives have a fitted effect of over 55% in size
Hits are given with their value; . = inactive; ? = inconclusive; / = no result given; [ ] = another dose, or the depositor's remark. Unless noted, calls follow the shape of the dose curve; as a rule, active = well fitted curve in the direction sought with a large enough effect; inconclusive = small, poorly fitted or top-dose-only effect, or another doubt; inactive = no such curve, though single readings can be large; an effect the other way counts as inactive or inconclusive.

SMILES	Giardia FBPA inh-1	FMDV inh	VACV mCherry inh	Vaccinia Venus	Giardia growth	Mammal cell tox	Giardia FBPA inh-2	Rabbit aldolase	GAPDH counter
O=c1c(=O)n(O)c2ccccc2n1O	17.7µM	/	.	.	?	.	.	.	.
CNC(=O)c1c(C)[nH]c(=S)c(C#N)c1-c1ccco1	13µM	.	/	/	.[10.4 µM]	.	.	.	.
COc1cc(S(=O)(=O)NCCN2CCOCC2)ccc1-n1cnnn1	18µM	.	.	.	.[10.4 µM]	.	.	.	.
COc1cc(OC)c(OC)cc1CN1CCCC(C(=O)N2CCCC2)C1 (configuration not stated)	28µM	.	.	.	.	.	.	.	.
O=C(O[C@@H]1Cc2c(O)cc(O)cc2OC1c1ccc(O)c(O)c1)c1cc(O)c(O)c(O)c1 (some centres not stated)	?	.	.	.	/	/	/	/	/
COC(=O)C1=C(C(=O)OC)[C@@H]2N(Cc3ccccc3)c3ccccc3[C@@]23C[C@@H](C(=O)OC)N(S(=O)(=O)c2ccc(C)cc2)C3=N1	.[12.9 µM]	/	/	/	/	/	/	/	/
COc1ccccc1CN1CCOc2ccc(C(C)(O)CN(C)C)cc2C1 (configuration not stated)	/	.	.	.	/	/	/	/	/
Cc1c(C(=O)OCC(=O)c2c(N)n(CC(C)C)c(=O)n(C)c2=O)oc2ccccc12	.	?	.	?	/	/	/	/	/
CCn1c(SC(C)C(=O)Nc2ccc(C)cc2)nnc1-c1ccccc1 (configuration not stated)	/	/	.	.	/	/	/	/	/
CC(C)(C)c1cc(C(=O)N/N=C/c2ccccn2)n[nH]1	15.8µM	.	/	/	?	.	.	.	.
COc1cc(C(=O)O/N=C2/C=C(C)C(=O)C=C2C)cc(OC)c1OC	6.3µM	.	.	.	.[10.4 µM]	.	14µM	6.3µM	3.2µM
ClC1=C(Cl)[C@]2(Cl)[C@@H]3[C@H]4C[C@H]([C@@H]5O[C@H]45)[C@@H]3[C@@]1(Cl)C2(Cl)Cl	/	.	.	.	/	/	/	/	/
O=C(NC(=S)Nc1ccccc1Cl)c1cncc(Br)c1	6.31µM	.	.	.	?	.	.	.	.
CC(=O)c1cccc(NC(=O)CCS(=O)(=O)c2ccc(Br)s2)c1	.	.	.	.	/	/	/	/	/
COC(=O)c1c(NC(=O)Cc2ccccc2)sc2c1CCN(C(C)C)C2	11µM	.	?	.	.	.	.	.	.
COC(=O)c1c(NC(=O)C(C)(C)C)sc2c1CCN(Cc1ccccc1)C2	11µM	?	.	.	.	.	.	.	.
O=C(c1cn(C2CCCN(Cc3cc(Cl)ccc3O)C2)nn1)N1CCCCC1 (configuration not stated)	/	.	.	.	/	/	/	/	/
CC(=O)Nc1ccccc1-c1ccccc1[N+](=O)[O-]	/	.	.	.	/	/	/	/	/
CCc1noc(C)c1C(=O)N1CCOc2ccc(CN3CCN(c4ccccn4)CC3)cc2C1	/	.	.	.	/	/	/	/	/
Cc1cc(C(=O)COC(=O)c2cc(O)c3ccccc3c2O)c(C)n1CC1CCCO1 (configuration not stated)	?	.	.	.	/	/	/	/	/
O=C(NC(=S)NNC(=O)c1ccccc1O)c1ccccc1	?	.	?	.	?	.	.	.	.
N#CCCn1cnc2c(=S)nc[nH]c21	14.1µM	/	.	.	.	.	.	.	.
Cc1nc([N+](=O)[O-])cn1CC(=O)c1ccc2c(c1)OCCO2	/	/	.	.	/	/	/	/	/
COc1ccc(CC(=O)NNC(=S)NC(=O)c2cccnc2)cc1	?	.	.	.	/	/	/	/	/
O=C(c1cccc(N2CCCC2=O)c1)N1CCC(Oc2cccc(CN3CCN(c4ccccn4)CC3)c2)CC1	/	?	?	.	/	/	/	/	/
SMILES	Giardia FBPA inh-1	FMDV inh	VACV mCherry inh	Vaccinia Venus	Giardia growth	Mammal cell tox	Giardia FBPA inh-2	Rabbit aldolase	GAPDH counter
Cc1ccc(S(=O)(=O)Nc2ccc(NS(=O)(=O)c3ccc(C)cc3)c3ncccc23)cc1	.	/	/	/	/	/	/	/	/
C=CCn1c(SCCC)nc2ccccc2c1=O	/	/	.	.	/	/	/	/	/
Cc1ccccc1C(=O)NNC(=S)NC(=O)c1ccccc1	?	.	?	.	.	.	.	.	.
CC(=O)c1c(C)nc(-c2ccc(Cl)cc2)nc1N	5µM	.	.	.	.	.	.	.	.
O=C(NC(=S)Nc1nc2ccccc2s1)c1ccco1	5µM	.	.	.	7.94µM	?	.	.	.
COc1ccc(C(=O)N/N=C/c2ccccn2)cc1OC	15.8µM	.	.	.	.	.	.	.	.
O=C(NC1CCCCCC1)C1CCC(CNS(=O)(=O)c2cccc3cccnc23)CC1 (configuration not stated)	/	/	.	.	/	/	/	/	/
Nc1cccnc1Sc1cccc(Cl)c1	1µM	.	/	/	.	.	.	.	.
C=CCN1c2ccccc2[C@]23C[C@@H](C(=O)OC)N(S(=O)(=O)c4ccc(C#N)cc4)C2=NC(C(=O)OC)=C(C(=O)OC)[C@H]13	.[12.9 µM]	/	/	/	/	/	/	/	/
CC(=O)Nc1ccc(NC(=O)CSc2ccc(C)cc2)cc1	.	.	.	.	/	/	/	/	/
N#Cc1ccc(Cl)cc1NC(=O)CNCc1cccs1	15.8µM	.	.	.	?	.	.	.	.
O=C(NC(=S)Nc1cccc(NC(=O)c2ccccc2)c1)c1cccc([N+](=O)[O-])c1	.	.	.	.	/	/	/	/	/
O=C1NC(C(=O)O)=CC(c2ccc([N+](=O)[O-])cc2)N1 (configuration not stated)	18µM	.	/	/	.	.	.	.	.
O=S(=O)(c1ccccc1)N1CCN(c2ncnc3sc(-c4ccccc4)cc23)CC1	.	?	.	.	/	/	/	/	/
CN1CCN(c2nc3c(=O)[nH]c(N)nc3n2C2OC(CO)C(O)C2O)CC1 (configuration not stated)	/	/	.	.	/	/	/	/	/
NC(=O)c1c(NC(=O)Cc2ccccc2)sc2c1CCN(Cc1ccccc1)C2	13µM	?	.	.	?	.	.	.	.
